Compounds without any hit were thinned out: in the full panel of roughly 79,000, 15% have a hit. Calls of active or inactive are those of the source. No stated cut-off is given here; in the data, active means growth inhibition above about 70%; inactive means the rest.
What was measured:
[1] = NCI Yeast Anticancer Drug Screen. Data for the wt2 strain (AID 169);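 further: 0% = growth of vehicle-treated yeast cultures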; conditions: S. cerevisiae wt2 strain growth inhibition, active compounds read high
In short: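 Genetically defined yeast strains from a DNA-repair/cell-cycle panel were used. Compound-exposed yeast growth was measured, and the inhibition was calculated relative to vehicle treatment.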

[2] = NCI Yeast Anticancer Drug Screen. Data for the mlh1 strain (AID 171);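 further: 0% = growth of vehicle-treated control cultures of the same strain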; conditions: S. cerevisiae mlh1 strain growth inhibition, active compounds read high
In short: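 Here the genetically defined yeast mutant is grown with each compound, and the extent to which its growth falls below that of vehicle-exposed cells is reported.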

[3] = NCI Yeast Anticancer Drug Screen. Data for the sgs1 strain (AID 173);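 further: 0% = growth of vehicle-only control cultures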; conditions: S. cerevisiae sgs1 mutant, active compounds read high
In short: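 Relative growth inhibition, referenced to vehicle, was determined in a yeast strain with a defined alteration affecting DNA damage repair or cell cycle control after compound exposure.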

[4] = NCI Yeast Anticancer Drug Screen. Data for the mlh1 rad18 strain (AID 175); conditions: S. cerevisiae mlh1 rad18 strain growth inhibition, active compounds read high
In short: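 In this whole-cell yeast screen, a strain with altered DNA damage repair is challenged with compound, and its growth is measured against matched vehicle-treated controls.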

[5] = NCI Yeast Anticancer Drug Screen. Data for the rad18 strain (AID 177); conditions: S. cerevisiae rad18 mutant growth inhibition, active compounds read high
In short: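 Screen uses a yeast strain with a defined lesion in DNA damage repair; compound effect is read as loss of growth compared to untreated vehicle cultures.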

[6] = NCI Yeast Anticancer Drug Screen. Data for the rad52 strain (AID 147);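 further: 0% = growth of vehicle-treated control cultures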; conditions: S. cerevisiae rad52 mutant growth inhibition, active compounds read high
In short: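 Measured: yeast growth inhibition. System: strain with a defined DNA damage repair alteration. Reference: vehicle-treated control cultures.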

[7] = NCI Yeast Anticancer Drug Screen. Data for the wt1 strain (AID 149);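 further: 0% = growth of vehicle-treated wt1 cultures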; conditions: S. cerevisiae wt1 strain (SPY 50644) growth inhibition, active compounds read high
In short: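 wt1 strain grown with compound or vehicle; inhibition taken from the growth difference.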

[8] = NCI Yeast Anticancer Drug Screen. Data for the rad50EPP+ strain (AID 151);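 further: 0% = growth of vehicle-treated control cultures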; conditions: S. cerevisiae rad50 mutant strain, active compounds read high
In short: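 One strain with a rad50 alteration (rad50EPP+) was compound-treated, its growth then compared to that of vehicle controls.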

[9] = NCI Yeast Anticancer Drug Screen. Data for the mgt1 strain (AID 153); conditions: S. cerevisiae mgt1 mutant growth inhibition, active compounds read high
In short: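 After exposure of the mgt1 yeast mutant to compound, growth was measured and reported as inhibition compared with vehicle controls.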

[10] = NCI Yeast Anticancer Drug Screen. Data for the rad50 strain (AID 155);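 further: 0% = growth of vehicle-only cultures of the same strain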; conditions: S. cerevisiae rad50 strain growth inhibition, active compounds read high
In short: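 DNA repair mutant yeast, compound exposure, growth read-out; inhibition is taken relative to vehicle.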

[11] = NCI Yeast Anticancer Drug Screen. Data for the mec2-1 strain (AID 157); conditions: S. cerevisiae mec2-1 strain, active compounds read high
In short: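 Test agents were screened against the mec2-1 yeast strain, with defined DNA repair or cell cycle alteration. Growth was scored as inhibition against vehicle-only controls.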

[12] = NCI Yeast Anticancer Drug Screen. Data for the rad14 strain (AID 159);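 further: 0% = growth of vehicle-treated control cultures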; conditions: S. cerevisiae rad14 strain growth inhibition, active compounds read high
In short: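 DNA repair-defective yeast, compound-exposed; % growth inhibition derived by comparison with vehicle-treated controls.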

[13] = NCI Yeast Anticancer Drug Screen. Data for the sgs1 mgt1 strain (AID 161);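 further: 0% = growth of cultures given vehicle only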; conditions: S. cerevisiae sgs1 mgt1 strain, active compounds read high
In short: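 Genetically altered yeast, compound exposure, growth inhibition relative to vehicle.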

[14] = NCI Yeast Anticancer Drug Screen. Data for the CLN2oe strain (AID 163);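 further: 0% = growth of vehicle-only control cultures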; conditions: S. cerevisiae CLN2oe strain, active compounds read high
In short: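 Here, growth inhibition in a cell-cycle-altered yeast strain after compound exposure was quantified against vehicle control growth.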

[15] = NCI Yeast Anticancer Drug Screen. Data for the cln2 rad14 strain (AID 165);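 further: 0% = growth equal to vehicle treated cultures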; conditions: S. cerevisiae cln2 rad14 strain, active compounds read high
In short: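 Growth of compound-exposed yeast (cln2 rad14 genotype) measured and expressed as inhibition relative to vehicle.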

[16] = NCI Yeast Anticancer Drug Screen. Data for the bub3 strain (AID 167); conditions: S. cerevisiae bub3 mutant strain, active compounds read high
In short: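 In this screen, a yeast mutant lacking normal mitotic checkpoint function is challenged with compound. Relative growth versus vehicle gives the inhibition value.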

[17] = at 5.0 µM (retest, dose inferred, filed as 0.5)
[18] = at 50.0 µM (retest, dose inferred, filed as 5.0)

Measured: growth inhibition

Cc1cccc(/C=N/NC(=S)N2CCCC2)n1
active: [1]; at 33.0 µM 93% | [1]; at 100.0 µM 96% | [2]; at 33.0 µM 95% | [2]; at 100.0 µM 97% | [3]; at 33.0 µM 95% | [3]; at 100.0 µM 96% | [4]; [18] 95% | [4]; at 50.0 µM 86% | [5]; at 33.0 µM 95% | [5]; at 100.0 µM 96%
inactive: [1]; at 1.2 µM -6% | [1]; at 3.7 µM -8% | [1]; at 11.0 µM 10% | [2]; at 1.2 µM -8% | [2]; at 3.7 µM -8% | [2]; at 11.0 µM 48% | [3]; at 1.2 µM -19% | [3]; at 3.7 µM -21% | [3]; at 11.0 µM 17% | [4]; [17] 14% | [5]; at 1.2 µM -17% | [5]; at 3.7 µM -14% | [5]; at 11.0 µM 12%

COc1cc(C2SCC(=O)N2c2ccc(-c3ccc(-n4c(-c5ccccc5)nc5ccccc5c4=O)cc3)cc2)ccc1O (centres undefined)
inactive: [6]; at 1.2 µM -2% | [6]; at 3.7 µM 0% | [6]; at 11.0 µM 2% | [6]; at 33.0 µM 6% | [6]; at 100.0 µM 16% | [7]; at 1.2 µM -2% | [7]; at 3.7 µM -2% | [7]; at 11.0 µM -1% | [7]; at 33.0 µM -4% | [7]; at 100.0 µM -8% | [8]; at 1.2 µM 3% | [8]; at 3.7 µM 13% | [8]; at 11.0 µM 19% | [8]; at 33.0 µM 27% | [8]; at 100.0 µM 27% | [9]; at 1.2 µM 1% | [9]; at 3.7 µM 1% | [9]; at 11.0 µM 0% | [9]; at 33.0 µM 2% | [9]; at 100.0 µM 28% | [10]; at 1.2 µM -4% | [10]; at 3.7 µM -1% | [10]; [17] -11% | [10]; at 11.0 µM 0% | [10]; at 33.0 µM 8% | [10]; [18] 35% | [10]; at 50.0 µM 58.4% | [10]; at 100.0 µM 21% | [11]; at 1.2 µM 0% | [11]; at 3.7 µM -1% | [11]; [17] -11% | [11]; at 11.0 µM 0% | [11]; at 33.0 µM 2% | [11]; [18] 21% | [11]; at 50.0 µM 34% | [11]; at 100.0 µM 9% | [12]; at 1.2 µM -1% | [12]; at 3.7 µM -1% | [12]; at 11.0 µM 2% | [12]; at 33.0 µM 11% | [12]; at 100.0 µM 25% | [13]; [17] -7% | [13]; [18] 31% | [13]; at 50.0 µM 65% | [14]; at 1.2 µM -2% | [14]; at 3.7 µM -2% | [14]; at 11.0 µM -7% | [14]; at 33.0 µM -14% | [14]; at 100.0 µM -14% | [15]; [17] -9% | [15]; [18] 10% | [15]; at 50.0 µM 25.7% | [16]; at 1.2 µM 1% | [16]; at 3.7 µM 9% | [16]; [17] -14% | [16]; at 11.0 µM 19% | [16]; at 33.0 µM 23% | [16]; [18] 69% | [16]; at 100.0 µM 41% | [1]; at 1.2 µM -2% | [1]; at 3.7 µM -2% | [1]; at 11.0 µM -2% | [1]; at 33.0 µM -2% | [1]; at 100.0 µM 4% | [2]; at 1.2 µM -2% | [2]; at 3.7 µM 1% | [2]; at 11.0 µM 1% | [2]; at 33.0 µM 3% | [2]; at 100.0 µM 20% | [3]; at 1.2 µM -3% | [3]; at 3.7 µM 0% | [3]; at 11.0 µM 0% | [3]; at 33.0 µM 2% | [3]; at 100.0 µM 10% | [4]; [17] -14% | [5]; at 1.2 µM -3% | [5]; at 3.7 µM -1% | [5]; at 11.0 µM 0% | [5]; at 33.0 µM 3% | [5]; at 100.0 µM 7%
active: [16]; at 50.0 µM 82.3% | [4]; [18] 76% | [4]; at 50.0 µM 73.7%

O=[N+]([O-])c1cccc2nc3ccccc3c(NCCC[N+]3([O-])CCCCC3)c12
inactive: [6]; at 1.2 µM 20% | [6]; at 3.7 µM 47% | [7]; at 1.2 µM 1% | [7]; at 3.7 µM 2% | [7]; at 11.0 µM 4% | [7]; at 33.0 µM 15% | [7]; at 100.0 µM 46% | [8]; at 1.2 µM 10% | [8]; at 3.7 µM 36% | [9]; at 1.2 µM 0% | [9]; at 3.7 µM 1% | [9]; at 11.0 µM 5% | [9]; at 33.0 µM 7% | [9]; at 100.0 µM 56% | [10]; at 1.2 µM 4% | [10]; at 3.7 µM 16% | [10]; [17] 67% | [10]; at 11.0 µM 47% | [11]; at 1.2 µM 1% | [11]; at 3.7 µM 8% | [11]; [17] 39% | [11]; at 11.0 µM 35% | [12]; at 1.2 µM 6% | [12]; at 3.7 µM 28% | [14]; at 1.2 µM -2% | [14]; at 3.7 µM -5% | [14]; at 11.0 µM 46% | [16]; at 1.2 µM -13% | [16]; at 3.7 µM -8% | [16]; [17] -4% | [16]; at 11.0 µM 34% | [16]; at 50.0 µM 38.7% | [1]; at 1.2 µM 0% | [1]; at 3.7 µM 6% | [1]; at 11.0 µM 25% | [2]; at 1.2 µM 0% | [2]; at 3.7 µM 2% | [2]; at 11.0 µM 8% | [2]; at 33.0 µM 28% | [2]; at 100.0 µM 66% | [3]; at 1.2 µM 40%
active: [6]; at 11.0 µM 80% | [6]; at 33.0 µM 90% | [6]; at 100.0 µM 94% | [8]; at 11.0 µM 77% | [8]; at 33.0 µM 93% | [8]; at 100.0 µM 96% | [10]; at 33.0 µM 82% | [10]; [18] 93% | [10]; at 50.0 µM 81.3% | [10]; at 100.0 µM 91% | [11]; at 33.0 µM 86% | [11]; [18] 98% | [11]; at 50.0 µM 96% | [11]; at 100.0 µM 96% | [12]; at 11.0 µM 86% | [12]; at 33.0 µM 95% | [12]; at 100.0 µM 98% | [13]; [17] 78% | [13]; [18] 96% | [13]; at 50.0 µM 93.5% | [14]; at 33.0 µM 85% | [14]; at 100.0 µM 94% | [15]; [17] 95% | [15]; [18] 98% | [15]; at 50.0 µM 97.1% | [16]; at 33.0 µM 82% | [16]; [18] 86% | [16]; at 100.0 µM 87% | [1]; at 33.0 µM 85% | [1]; at 100.0 µM 96% | [3]; at 3.7 µM 70% | [3]; at 11.0 µM 84% | [3]; at 33.0 µM 91% | [3]; at 100.0 µM 93% | [4]; [17] 84% | [4]; [18] 98% | [4]; at 50.0 µM 94.4% | [5]; at 1.2 µM 93% | [5]; at 3.7 µM 95% | [5]; at 11.0 µM 96% | [5]; at 33.0 µM 96% | [5]; at 100.0 µM 96%
